Measurements published in publication PMC7819943, “Rice protein-binding microarrays: a tool to detect cis-acting elements near promoter regions in rice”.
Over roughly 35,000 sequences, “fluorescence intensity (a.u.)” has its median near 10,000; the highest 2% begin near 52,000. The full list was thinned out, with the highest values kept by preference.

What follows are sequences tested against T1, OsWOX13 (Oryza sativa, UniProt Q5QMM3 1-267) (assay: protein-binding microarray (RPBM); PBS, 2% BSA, 51.3 ng/ul salmon testes DNA, 50 uM zinc acetate, 200 nM TF, 25 C, 1 h; high values mean tight binding). Settings: protein: recombinant; tags: N-terminal polyhistidine and DsRed monomer fusion (pET32a); label: CyDye5-dUTP incorporated in the synthesized complementary strand; 3' TTTTT single-stranded linker to array surface; dsDNA, one strand shown.
T1 sequence: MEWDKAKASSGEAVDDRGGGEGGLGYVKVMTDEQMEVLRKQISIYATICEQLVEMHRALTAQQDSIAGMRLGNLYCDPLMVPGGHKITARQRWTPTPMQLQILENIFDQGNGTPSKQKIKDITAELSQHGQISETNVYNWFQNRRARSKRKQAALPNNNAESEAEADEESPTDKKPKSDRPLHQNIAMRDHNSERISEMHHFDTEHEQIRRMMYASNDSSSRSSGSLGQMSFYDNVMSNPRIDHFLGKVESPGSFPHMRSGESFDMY
Method in brief: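 Per-feature fluorescence intensity (arbitrary units), read on an Axon 4000B scanner, is the binding signal. Transcription factors carrying an N-terminal polyhistidine tag and DsRed fusion were expressed in E. coli BL21-CodonPlus and purified on Ni–NTA. A custom Agilent array, made double-stranded by primer extension with Cy5-dUTP and blocked with 2% BSA, was incubated with 200 nM protein in PBS, 2% BSA, salmon testes DNA and 50 µM zinc acetate at 25 °C for 1 h and then washed.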
“TATGAATGCATTATGATTACTATTTGCTAATCATAAGTGGCGGAGTCACCTAGTGCAG” was tested, and the binding signal was 11000 fluorescence intensity (a.u.). “ACAAAACCATTTGTGATTTTCTTTGAGTGCCCAGTTTTGTCGGAGTCACCTAGTGCAG” was tested, and the binding signal was 3210 fluorescence intensity (a.u.). For “TTGACTATAATTGATTTGGATAGTTGGCTATAATAAACCTCGGAGTCACCTAGTGCAG”, the binding signal was 54500 fluorescence intensity (a.u.). With “TTATATTGATTTTCGTATGATTTTGGACACATAAGTACCTCGGAGTCACCTAGTGCAG” the binding signal was 38200 fluorescence intensity (a.u.). With “CTGAAATTGAAGTTAAATGCTACTAGTAATAATTGTACTACGGAGTCACCTAGTGCAG” the binding signal was 30100 fluorescence intensity (a.u.). “AGTAATTGATTGGCCGGATGCTACCGGTAGTTACTGACTACGGAGTCACCTAGTGCAG” was tested, and the binding signal was 60500 fluorescence intensity (a.u.). For “AGTAGTTAATTGGATTGGGCCGGGCCCACCGGCCCACGGCCGGAGTCACCTAGTGCAG”, the binding signal was 30300 fluorescence intensity (a.u.). For “GGATTTGATTGGATAAGCCGCTCGTAAGGACACCGTGCCTCGGAGTCACCTAGTGCAG”, the binding signal was 52300 fluorescence intensity (a.u.). “CATAATTGGTAAATTTGCGGGTTCAATTCCTGCTGGATGCCGGAGTCACCTAGTGCAG” was tested, and the binding signal was 59500 fluorescence intensity (a.u.). “ATTAACTATAAATGATTTGGAGTCAATAGTTGGCTATAATCGGAGTCACCTAGTGCAG” was tested, and the binding signal was 16100 fluorescence intensity (a.u.). In the case of “GAAATAAATTTTGGATTGGCTATGTTAATATGATATGACCCGGAGTCACCTAGTGCAG”, the binding signal is reported as 25900 fluorescence intensity (a.u.). In the case of “GAGTAAATTGCACACGGATGCAATCAATTGACCTGTGCTGCGGAGTCACCTAGTGCAG”, the binding signal is reported as 20000 fluorescence intensity (a.u.). In the case of “ATACTGCTGTAACATTTGATTGGATTGAAAGGATATCGCTCGGAGTCACCTAGTGCAG”, the binding signal is reported as 20500 fluorescence intensity (a.u.). “ATCACATAAAATTCCAGGGTTAATTGGATCCATGCTACTGCGGAGTCACCTAGTGCAG” was tested, and the binding signal was 8150 fluorescence intensity (a.u.). “GTTCGCGTGATTAATCAAAGCCTATTCCTTGTCACTATGACGGAGTCACCTAGTGCAG” was tested, and the binding signal was 12400 fluorescence intensity (a.u.). With “AAGAAAACCTAATTGTTACTACCATTTACCAAACCTACCACGGAGTCACCTAGTGCAG” the binding signal was 3910 fluorescence intensity (a.u.). In the case of “ACACATGATTTGCATGCCAACCTTATTTCTCCTTCACTTTCGGAGTCACCTAGTGCAG”, the binding signal is reported as 16500 fluorescence intensity (a.u.). With “CACTGCAAATTAGATCTATATATAGTGAAACATTGTGAGACGGAGTCACCTAGTGCAG” the binding signal was 6780 fluorescence intensity (a.u.). For “CGCCGTAACAATCAGAACCAATCATGCTCTATGTGTAGTTCGGAGTCACCTAGTGCAG”, the binding signal was 30300 fluorescence intensity (a.u.). With “CCCGTACGTGTTACCTAATCATGATGGGATGCCATAATACCGGAGTCACCTAGTGCAG” the binding signal was 3570 fluorescence intensity (a.u.). “ACATTAATGTGATTTCCCATTTCTACCCTATAGTTCAACACGGAGTCACCTAGTGCAG” was tested, and the binding signal was 12800 fluorescence intensity (a.u.). For “ACGTTGATTAGTTAGTACTAACCTACTCCTACGTGTTAACCGGAGTCACCTAGTGCAG”, the binding signal was 30400 fluorescence intensity (a.u.). With “GCTATAAAATTGACTATAATTGATTTGGAGCCGGTAGTTGCGGAGTCACCTAGTGCAG” the binding signal was 63600 fluorescence intensity (a.u.). In the case of “TACTAAATTGACTATGGACGATTTAGAGCTCGTAGTTGGCCGGAGTCACCTAGTGCAG”, the binding signal is reported as 53600 fluorescence intensity (a.u.). In the case of “GTAATTAATTACTTGATTAACAATTAAATAATAATAGTTACGGAGTCACCTAGTGCAG”, the binding signal is reported as 33200 fluorescence intensity (a.u.). In the case of “AAAATTGACTATAAATGATTTGGAGCCGGTAGTTGGCTATCGGAGTCACCTAGTGCAG”, the binding signal is reported as 51700 fluorescence intensity (a.u.). “GATTAATTGAAAGTTTACATGGACGACGTTGACTCGGGGCCGGAGTCACCTAGTGCAG” was tested, and the binding signal was 54700 fluorescence intensity (a.u.). In the case of “AAAGTAGTTAATTACTGCTAATTACATGGATTAGTTGGGTCGGAGTCACCTAGTGCAG”, the binding signal is reported as 33500 fluorescence intensity (a.u.). “TTTAATTTTGAATTTTAATTAATTGGAGTTTACACGGACTCGGAGTCACCTAGTGCAG” was tested, and the binding signal was 39800 fluorescence intensity (a.u.). In the case of “CGCGTTGATTAATTAGTCAGTTCGTTAACAACCTCGACTACGGAGTCACCTAGTGCAG”, the binding signal is reported as 53000 fluorescence intensity (a.u.). In the case of “AAATTACTAATTTACCTATAATTAGTTGGACTCTAGCTCTCGGAGTCACCTAGTGCAG”, the binding signal is reported as 37600 fluorescence intensity (a.u.). In the case of “TATTAAATTGACTATAGATGATTTGGAGCTAGTAATTGGCCGGAGTCACCTAGTGCAG”, the binding signal is reported as 36800 fluorescence intensity (a.u.). With “ATTACATTGACTAATAGATGATTTAGAGCTAATAGTGGGCCGGAGTCACCTAGTGCAG” the binding signal was 25200 fluorescence intensity (a.u.). “ACAAGTTGATGGGGACACTTTTCTTATGTAGTATATAATTCGGAGTCACCTAGTGCAG” was tested, and the binding signal was 3270 fluorescence intensity (a.u.). For “AACCCTGATTTCCGTGCTCAACGTTTGACCGTCCGTCTTGCGGAGTCACCTAGTGCAG”, the binding signal was 4670 fluorescence intensity (a.u.). “TCGATCACAAATTAATATTGTTTGCATACATACTCATATGCGGAGTCACCTAGTGCAG” was tested, and the binding signal was 6200 fluorescence intensity (a.u.). For “ATCCAATCATTTCAAAACGTATTCCTCAGCACATTAAACGCGGAGTCACCTAGTGCAG”, the binding signal was 19400 fluorescence intensity (a.u.). “GCTAATTGCAATTTTGGCCGTCCATAAAGAGCTTGCGGCCCGGAGTCACCTAGTGCAG” was tested, and the binding signal was 52900 fluorescence intensity (a.u.). In the case of “ACTAGCTAACTAAATTTGAAAGAGACTAGCTAGCTGCTTGCGGAGTCACCTAGTGCAG”, the binding signal is reported as 6300 fluorescence intensity (a.u.). With “CCATAATTTTGCAAAGACATCAAACCAAATAAAACCAATGCGGAGTCACCTAGTGCAG” the binding signal was 6680 fluorescence intensity (a.u.). With “GATAATGGTAGTGATTGGTTGAGGCTTGAGAGTAGATGTACGGAGTCACCTAGTGCAG” the binding signal was 30600 fluorescence intensity (a.u.). For “CTAAACCGCATAATAATTTACAGAAATGCCCCTCACCTCCCGGAGTCACCTAGTGCAG”, the binding signal was 11300 fluorescence intensity (a.u.).
